Bioassay records from PubChem BioAssay.
RecA intein inh – inhibitors of M. tuberculosis RecA intein splicing; inhibition, % (concentration not given with the values); AID 2221; cell-free RecA intein splicing, fluorescence; P9WHJ3; hit rate 0.75% among 290,000; in the data active = inhibition above about 30%
UGM FP inh – Mtb UDP-galactopyranose mutase inhibition. P9WIQ1. purified UGM, fluorescence polarization probe displacement. inhibition, % at 10 µM. hit rate 0.06% among 320,000. AID 504406; in the data active = inhibition above about 10%, passing the limit was not always enough
Rv3671c protease – Rv3671c (M. tuberculosis) protease inhibition. P9WHR9. inhibition, % at 5.96 µM. hit rate 0.048% among 320,000. AID 2606; in the data active = inhibition above about 38%;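 note: extracellular domain of Rv3671c used as enzyme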
Target sequence (P9WHR9 whole entry, looked up, the tested form may be a part): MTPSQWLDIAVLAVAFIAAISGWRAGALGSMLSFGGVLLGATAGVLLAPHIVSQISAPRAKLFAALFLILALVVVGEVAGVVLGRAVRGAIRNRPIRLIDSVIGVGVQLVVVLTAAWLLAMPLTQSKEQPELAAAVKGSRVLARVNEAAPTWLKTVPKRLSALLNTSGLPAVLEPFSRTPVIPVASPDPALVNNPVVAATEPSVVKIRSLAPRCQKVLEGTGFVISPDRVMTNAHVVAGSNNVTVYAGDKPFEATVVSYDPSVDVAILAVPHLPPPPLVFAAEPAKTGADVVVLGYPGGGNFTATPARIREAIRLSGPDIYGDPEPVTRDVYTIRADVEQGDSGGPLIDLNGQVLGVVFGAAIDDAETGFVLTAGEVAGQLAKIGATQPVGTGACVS
BH1578 lux ind – inducers of Vibrio cholerae quorum light production without autoinducers. V. cholerae BH1578 lux reporter, luminescence, 6 h. activation, % at 18.7 µM. hit rate 0.16% among 350,000. AID 588436; in the data active = activation mostly above about 9.7%, no sharp cut-off
Mtb FBA inh – inhibitors of M. tuberculosis fructose-bisphosphate aldolase | hit rate 2.3% among 360,000 | inhibition, % at 1 µM | purified M. tuberculosis FBA, fluorescence read-out; in the data active = inhibition above about 27%
GDH-TPI counter – counter-screen for M. tuberculosis FBA inhibitors: GDH-TPI coupled enzymes. GDH-TPI coupled enzyme counterscreen, NADH absorbance. inhibition, % at 4.8 µM. hit rate 1.2% among 360,000; in the data active = inhibition above about 30%
A number is an active result; - = inactive; . = not tested or not shown; + = active, no number. Sampled rows, rich in hits. Any-hit rate of the full collection: about 4.1%.

SMILES	RecA intein inh	UGM FP inh	Rv3671c protease	BH1578 lux ind	Mtb FBA inh	GDH-TPI counter
CCN(CC)C(=O)C(c1ccccc1)S(=O)(=O)N1CCOCC1 (centres undefined)	.	.	.	-	-	-
Cc1cccn2c(=O)c3cc(C(=O)NCC4CCCO4)c(=N)n(CC4CCCO4)c3nc12 (centres undefined)	.	-	-	-	+	-
c1cn2c(Nc3ccc4c(c3)OCCO4)c(-c3ccc(N4CCOCC4)cc3)nc2cn1	-	-	-	-	-	40.0
COc1ccc(/C=N/Nc2cc(C)nc(N3CCOCC3)n2)c(OC)c1	-	-	-	-	-	47.6
Cc1c(CCC(=O)O)c(=O)oc2cc(OCc3ccccc3F)ccc12	-	-	-	-	121	-
CC(/C=C/C=C/c1ccccc1)=N/NC(=O)C(O)c1ccccc1 (centres undefined)	-	-	-	-	-	50
O=C(Nc1ccc(C(=O)O)cc1)/C(=C\c1ccco1)NC(=O)c1ccc(Br)cc1	.	.	.	-	-	40
CC[C@H](C)[C@@H](C(=O)NCCCCCCCCCCC(=O)N1CCNCC1)n1cc(CCCCN=C(N)N)nn1	.	-	-	-	-	-
CCc1cc(=O)oc2cc(C)cc(OCC(=O)N3CCC(C(=O)NC(C)C)(c4ccccc4)CC3)c12	-	-	-	-	66.4	-
Cc1cc(OCC(=O)NCc2ccc(S(N)(=O)=O)cc2)c2c3c(c(=O)oc2c1)CCC3	-	-	-	-	40	-
Cc1ccc(S(=O)(=O)CCC(=O)c2ccc(O)cc2O)cc1	-	-	-	-	-	43
CCOC(=O)c1cc2c(=O)n3ccccc3nc2n(Cc2ccco2)c1=NC(=O)c1cccc(OC)c1	-	-	-	-	139	39
O=C(NCCO)c1cc2c([nH]c3ccccc32)c(-c2ccccc2)n1	-	-	-	-	-	-
O=C(Nc1ccccc1C(=O)NCC1CCCO1)c1ccccc1 (centres undefined)	-	-	-	-	-	-
CNc1cnc(-c2ccccc2OC)cn1	.	.	.	-	124.9	-
CSc1ccc(C(O)c2ncc(-c3cccc(F)c3)[nH]2)cc1 (centres undefined)	.	.	.	-	-	-
CCOC(=O)C(C)N1N=C(/C=C/c2ccc(C)cc2)CCC1=O (centres undefined)	-	-	-	-	-	39
Cc1ccc(S(=O)(=O)Nc2cc(C)cn(Cc3ccc(F)cc3)c2=O)cc1	-	-	-	-	-	-
CCC/C(=N\NC(=O)CNC(=O)/C=C/c1ccco1)c1ccccc1	-	-	-	-	-	-
CC(OC(=O)c1ccco1)C(=O)Nc1ccc(C(F)(F)F)cc1 (centres undefined)	.	-	-	-	-	-
COc1cc2c(cc1OC)-c1cc(N3CCc4ccccc43)nc(=O)n1CC2	-	-	-	-	-	43
COc1cccc(/C=N/n2c(-c3ccco3)nc3ccccc3c2=O)c1OC	-	11	-	-	-	-
COc1ccc(/C=C/C(=O)N2CCOCC2)cc1OC	-	-	-	-	-	-
COc1ccc(NC(=O)CN(C)C(=O)c2cccc3ccccc23)cc1	-	-	-	-	131	-
Nc1nnnn1/N=C/c1cc(Br)ccc1O	-	-	-	-	-	32
SMILES	RecA intein inh	UGM FP inh	Rv3671c protease	BH1578 lux ind	Mtb FBA inh	GDH-TPI counter
O=C(Nc1ccc(Br)cc1)c1cnc[nH]1	-	-	-	-	-	-
CCCn1c(O)c(N=N)c2ccccc21	-	-	-	+	-	-
Cc1ccc(Cn2c(=N)c(C(=O)NCCN3CCOCC3)cc3c(=O)n4ccccc4nc32)cc1	-	-	-	-	-	-
COc1cc(/C=N/NC(=O)C(=O)NCC2CCCO2)ccc1O (centres undefined)	-	-	-	-	-	37.9
C[C@@H]1CN([C@@H](C)CO)C(=O)CCCn2nncc2CO[C@H]1CN(C)C(=O)C1CCCCC1	.	.	.	-	-	-
Cc1ccc(CCNC(=O)c2cccc(NC3=NC4CS(=O)(=O)CC4S3)c2)cc1 (centres undefined)	-	-	-	-	-	-
Cc1ccc(S(=O)(=O)C2(C(=O)NC3CCCCC3)CC2)cc1	-	-	-	-	-	-
COc1cc(/C=C(\C#N)C(=O)NC2CCCCC2C)ccc1OS(=O)(=O)c1ccc(C)cc1 (centres undefined)	55.5	-	-	-	-	-
CCCCn1c(O)c(/C=N/NC(=O)c2ccncc2)c(=O)[nH]c1=O	-	-	-	-	-	46
CCc1noc(C)c1C(=O)Nc1ccc(S(=O)(=O)N2CCC(C)CC2)cc1	-	-	-	-	-	-
CC1(C)CC(NC(=O)Nc2ccc([N+](=O)[O-])cc2)CC(C)(C)N1	-	-	-	-	-	32
COc1ccc(N2CC(C(=O)N3CCN(c4ccccc4F)CC3)CC2=O)cc1 (centres undefined)	-	-	-	-	-	-
c1ccc(-c2ccn3nnnc3n2)cc1	-	-	-	-	-	-
